The target of assay [1] is Albumin (Bos taurus) (UniProt P02769). Kind of assay: compounds binding labelled BSA control protein – biochemical, small-molecule microarray, Alexa647 label, 635/667 nm fluorescence, artefact control for SMM control protein annotation, profiling panel (AID 1118).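 Also: score merges 667 nm emission intensity and signal-to-noise per printed compound spot.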 Particulars: BSA-A647 binding, fluorescence 635 nm, higher = more signal.
Assay [2] is described as follows: probe aXIP binding to arrayed compounds – biochemical, NeuroSMM set, 635/667 nm fluorescence, primary screen (AID 1119).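 Also: probe is the protein aXip251-270 applied at 1 µg/mL to compound-printed slides; binding of probe to printed compounds measured as 667 nm fluorescence plus signal to noise.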 Particulars: small-molecule microarray, higher = more signal, called active from +8 up or from −8 down.
Assay [3] is described as follows: probe aNOTCH3 binding on compound microarray – biochemical, small-molecule microarray, 635/667 nm fluorescence, primary screen (AID 1120).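 Also: probe is a biotin-tagged antibody raised against NOTCH3 rather than NOTCH3 protein; score merges spot fluorescence near 667 nm with spot signal to noise.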 Particulars: higher = more signal.
Assay [4] can be described thus: probe aNOTCH2 binding on compound microarray – biochemical, small-molecule microarray, 635/667 nm fluorescence, primary screen (AID 1121).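 Also: score merges feature fluorescence read at 667 nm with its signal to noise.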 Particulars: higher = more signal.
The target in assay [5] is Carbonic anhydrase 2 (Homo sapiens) (UniProt P00918). Kind of assay: compounds binding carbonic anhydrase 2 – biochemical, small-molecule microarray, Alexa647-labelled CAII, profiling panel (AID 1122). The conditions noted are these: CAII-A647 binding fluorescence, higher = more signal.
A short description of assay [6]: COS7 lysate on small-molecule microarray, probe aHis, 635 nm (AID 1123).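 Also: z-score combines 667nm fluorescence intensity with signal-to-noise per printed compound spot.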 The conditions noted are these: COS7 cell lysate, fluorescence, higher = more signal.
Assay [7] can be described thus: probe aLAP1 signal on lysate-treated microarray – cell lysate, small-molecule microarray, COS7 lysate, primary screen (AID 1124).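 Also: lysate comes from COS7 cells expressing LAP1 and is applied at 0.3 µg/mL; score merges spot fluorescence near 667 nm with signal-to-noise over triplicate slides.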 Particulars: probe aLAP1, fluorescence, higher = more signal.
For assay [8], the system named is Sam68 (KHDRBS1). Kind of assay: compounds binding KHDRBS1 protein – biochemical, small-molecule microarray, 635 nm fluorescence, primary screen (AID 1125).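 Also: score merges 667 nm channel intensity with signal to noise over triplicate slides.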 Particulars: higher = more signal.
For assay [9], the system named is Chordin-like protein 2 (CHRDL2). Briefly: compounds binding chordin-like 2 – biochemical, small-molecule microarray, 635 nm fluorescence, primary screen (AID 1126).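 Also: printed compound slides probed with Chrdl2 protein at 4 µg/mL for 1 h at 4 C; score merges 667 nm emission intensity with signal to noise over three replicate slides.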 The conditions noted are these: fluorescence 635 nm, higher = more signal.
The target in assay [10] is Concanavalin-A (Canavalia ensiformis) (UniProt P02866). Briefly: compounds binding concanavalin A lectin – biochemical, small-molecule microarray, Alexa647 label, 635 nm, artefact control for SMM control protein annotation, primary screen (AID 1127).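 Also: z combines 667 nm emission intensity with signal-to-noise across three replicate slides.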 The conditions noted are these: ConA-A647 binding fluorescence, higher = more signal.
The nature of assay [11]: compounds binding Alexa647 anti-His antibody – biochemical, small-molecule microarray, 635 nm fluorescence, artefact control for SMM control protein annotation, primary screen (AID 1128).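 Also: score merges feature fluorescence with signal-to-noise for each printed compound spot.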 The conditions noted are these: higher = more signal.
For assay [12], the system named is Human papillomavirus type 1a E7 protein (residues 1-88). Briefly: HPV1a E7 small-molecule binders, primary screen, biochemical, small-molecule microarray, residues 1-88, 635 nm (AID 1129). The conditions noted are these: small-molecule microarray binding, fluorescence 635 nm; higher = more signal.
The target in assay [13] is Focal adhesion kinase 1 (Homo sapiens) (UniProt Q05397). Briefly: PTK2 protein binding on printed compound slides – biochemical, small-molecule microarray, 635/667 nm fluorescence, BSA, DTT, primary screen (AID 1130).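 Also: composite of spot emission at 667 nm and signal to noise over triplicate slides.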 The conditions noted are these: 635 nm fluorescence, higher = more signal.
In assay [14] the test system is Fibrinogen (Alexa647-labelled). Kind of assay: Alexa647-fibrinogen binding to printed small molecules – biochemical, small-molecule microarray, 635/667 nm fluorescence, artefact control for SMM control-protein annotation, profiling panel (AID 1131).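 Also: z-score merges 667 nm fluorescence with per-spot signal-to-noise over triplicate slides.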 The conditions noted are these: fibrinogen-A647 binding fluorescence, higher = more signal.
The target of assay [15] is Follistatin (Homo sapiens) (UniProt P19883). Briefly: FST protein binding to printed compounds – biochemical, small-molecule microarray, 635/667 nm fluorescence, primary screen (AID 1132). The conditions noted are these: 635 nm fluorescence, higher = more signal.
Assay [16] concerns the target Fibroblast growth factor 2 (Homo sapiens) (UniProt P09038). Briefly: basic fibroblast growth factor binding to printed compounds – biochemical, small-molecule microarray, 635/667 nm fluorescence, primary screen (AID 1133). Particulars: FGF2, fluorescence 635/667, higher = more signal.
Assay [17] in a line: JC-1 mitochondrial potential readout, lung cancer cells – cell-based, A549, JC-1 fluorescence, basal, 24 h, 100 nL, profiling panel (AID 1138).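 Also: A549 lung adenocarcinoma cells under basal conditions with no added stimulus; test concentration not given here.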 Particulars: higher = more signal.
Assay [18] has as its system Lefty1. Briefly: Lefty1 protein binding to printed compounds – biochemical, small-molecule microarray, 635/667 nm fluorescence, primary screen (AID 1139). The conditions noted are these: fluorescence 635/667, higher = more signal.
The subject of assay [19] is wheat germ agglutinin (Triticum aestivum), Alexa647-labelled. Kind of assay: Alexa647-WGA lectin binding to printed small molecules – biochemical, small-molecule microarray, 635/667 nm fluorescence, artefact control for SMM control-protein annotation, profiling panel (AID 1140).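 Also: score merges 667 nm feature emission with signal to noise over triplicate slides.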 The conditions noted are these: WGA-A647 binding, 635 nm fluorescence, higher = more signal.

The target of assay [20] is Luciferin 4-monooxygenase (Photinus pyralis) (UniProt P08659). Briefly: inhibition of purified Photinus pyralis luciferase – biochemical, luminescence, purified enzyme, 2006 set, primary screen (AID 1141).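 Also: cell-free assay with purified firefly luciferase at 100 ng per well in PBS; test concentration not given here.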 Particulars: purified firefly luciferase, SteadyGlo luminescence, 30 min; higher = more signal, called active from +8 up or from −8 down.

Activity calls are given as the source filed them.

Sequence of Concanavalin-A (Canavalia ensiformis) (P02866 whole entry, looked up): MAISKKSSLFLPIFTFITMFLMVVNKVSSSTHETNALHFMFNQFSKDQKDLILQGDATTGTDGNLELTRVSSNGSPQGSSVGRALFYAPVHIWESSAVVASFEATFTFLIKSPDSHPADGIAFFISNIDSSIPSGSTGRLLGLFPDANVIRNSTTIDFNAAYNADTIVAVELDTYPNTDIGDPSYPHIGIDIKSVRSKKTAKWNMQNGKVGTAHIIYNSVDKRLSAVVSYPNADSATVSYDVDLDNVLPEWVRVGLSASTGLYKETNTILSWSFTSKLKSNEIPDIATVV
Sequence of Fibroblast growth factor 2 (Homo sapiens) (P09038 whole entry, looked up): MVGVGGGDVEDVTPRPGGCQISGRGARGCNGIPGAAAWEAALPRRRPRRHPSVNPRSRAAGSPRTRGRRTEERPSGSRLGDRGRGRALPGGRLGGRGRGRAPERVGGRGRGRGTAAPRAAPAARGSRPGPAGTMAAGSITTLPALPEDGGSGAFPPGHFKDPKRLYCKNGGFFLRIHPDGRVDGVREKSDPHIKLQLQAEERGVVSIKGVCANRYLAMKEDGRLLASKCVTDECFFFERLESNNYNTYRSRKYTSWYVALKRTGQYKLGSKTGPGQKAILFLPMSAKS
Sequence of Albumin (Bos taurus) (P02769 whole entry, looked up): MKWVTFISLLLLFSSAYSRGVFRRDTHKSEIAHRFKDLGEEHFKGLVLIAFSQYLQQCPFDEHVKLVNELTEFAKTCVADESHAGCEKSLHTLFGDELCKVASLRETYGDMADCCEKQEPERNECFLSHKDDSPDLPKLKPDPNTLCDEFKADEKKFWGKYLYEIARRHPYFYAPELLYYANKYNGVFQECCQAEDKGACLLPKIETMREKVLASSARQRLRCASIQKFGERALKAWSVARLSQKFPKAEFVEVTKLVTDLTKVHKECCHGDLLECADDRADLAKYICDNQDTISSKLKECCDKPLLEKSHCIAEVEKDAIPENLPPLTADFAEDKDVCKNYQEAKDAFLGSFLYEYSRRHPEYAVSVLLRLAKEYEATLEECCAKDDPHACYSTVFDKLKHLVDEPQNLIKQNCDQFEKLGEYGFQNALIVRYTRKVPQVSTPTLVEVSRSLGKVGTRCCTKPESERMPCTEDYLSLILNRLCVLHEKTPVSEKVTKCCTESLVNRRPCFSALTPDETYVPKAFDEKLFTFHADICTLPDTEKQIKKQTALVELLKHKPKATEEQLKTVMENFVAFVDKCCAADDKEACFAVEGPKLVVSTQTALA
Sequence of Focal adhesion kinase 1 (Homo sapiens) (Q05397 whole entry, looked up): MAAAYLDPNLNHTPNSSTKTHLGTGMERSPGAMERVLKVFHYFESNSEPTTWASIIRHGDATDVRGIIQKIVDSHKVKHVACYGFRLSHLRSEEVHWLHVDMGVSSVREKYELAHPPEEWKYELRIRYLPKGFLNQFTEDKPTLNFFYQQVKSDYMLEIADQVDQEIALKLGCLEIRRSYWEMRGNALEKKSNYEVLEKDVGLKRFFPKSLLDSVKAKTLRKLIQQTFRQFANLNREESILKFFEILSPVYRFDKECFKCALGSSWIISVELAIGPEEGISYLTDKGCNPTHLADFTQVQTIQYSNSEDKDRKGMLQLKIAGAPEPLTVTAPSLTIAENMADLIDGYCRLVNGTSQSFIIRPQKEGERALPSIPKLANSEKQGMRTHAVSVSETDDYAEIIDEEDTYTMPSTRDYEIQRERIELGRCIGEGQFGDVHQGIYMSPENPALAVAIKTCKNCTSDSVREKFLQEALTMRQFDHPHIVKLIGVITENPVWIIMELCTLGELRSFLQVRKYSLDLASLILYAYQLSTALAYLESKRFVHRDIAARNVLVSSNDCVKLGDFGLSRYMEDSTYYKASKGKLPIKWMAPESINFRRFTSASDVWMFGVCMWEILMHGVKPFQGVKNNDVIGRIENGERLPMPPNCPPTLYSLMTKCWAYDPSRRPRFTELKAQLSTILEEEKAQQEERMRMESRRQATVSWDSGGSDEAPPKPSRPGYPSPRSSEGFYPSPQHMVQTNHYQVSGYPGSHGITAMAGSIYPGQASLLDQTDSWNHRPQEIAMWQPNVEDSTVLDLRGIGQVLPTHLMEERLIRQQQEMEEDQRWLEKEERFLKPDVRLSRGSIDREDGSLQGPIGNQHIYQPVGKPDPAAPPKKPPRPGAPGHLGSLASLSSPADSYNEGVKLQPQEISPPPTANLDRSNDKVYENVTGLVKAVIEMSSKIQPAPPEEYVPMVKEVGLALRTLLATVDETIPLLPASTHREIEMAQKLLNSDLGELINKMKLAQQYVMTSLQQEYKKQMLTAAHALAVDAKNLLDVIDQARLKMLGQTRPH
Sequence of Luciferin 4-monooxygenase (Photinus pyralis) (P08659 whole entry, looked up): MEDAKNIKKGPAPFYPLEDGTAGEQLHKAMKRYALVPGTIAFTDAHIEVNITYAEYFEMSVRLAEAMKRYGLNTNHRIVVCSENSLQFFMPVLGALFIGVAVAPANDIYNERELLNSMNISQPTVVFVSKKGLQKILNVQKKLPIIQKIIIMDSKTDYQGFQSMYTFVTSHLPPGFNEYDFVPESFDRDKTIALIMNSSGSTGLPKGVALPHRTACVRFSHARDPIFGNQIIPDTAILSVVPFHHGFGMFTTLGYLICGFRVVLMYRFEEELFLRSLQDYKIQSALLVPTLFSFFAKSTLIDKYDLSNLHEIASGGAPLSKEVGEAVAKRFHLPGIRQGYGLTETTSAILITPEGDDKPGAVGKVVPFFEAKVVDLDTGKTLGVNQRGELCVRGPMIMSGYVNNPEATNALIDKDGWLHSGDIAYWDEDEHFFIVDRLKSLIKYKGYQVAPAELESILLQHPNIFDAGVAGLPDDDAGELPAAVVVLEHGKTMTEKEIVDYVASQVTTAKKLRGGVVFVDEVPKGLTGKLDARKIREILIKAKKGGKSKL
Sequence of Follistatin (Homo sapiens) (P19883 whole entry, looked up): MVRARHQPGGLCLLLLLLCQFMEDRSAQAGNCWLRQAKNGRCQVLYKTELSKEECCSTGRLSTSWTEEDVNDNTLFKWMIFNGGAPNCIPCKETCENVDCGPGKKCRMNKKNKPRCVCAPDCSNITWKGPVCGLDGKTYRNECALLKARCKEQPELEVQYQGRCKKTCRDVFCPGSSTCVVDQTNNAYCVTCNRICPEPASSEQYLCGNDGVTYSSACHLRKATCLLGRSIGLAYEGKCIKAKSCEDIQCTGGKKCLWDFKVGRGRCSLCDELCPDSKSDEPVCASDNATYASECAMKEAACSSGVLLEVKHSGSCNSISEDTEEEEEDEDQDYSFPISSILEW

Take `COc1ccc([Si](C)(C)[C@@H]2[C@@H](CC(=O)N3CCC[C@H]3CO)O[C@]3(C(=O)N(Cc4ccc(N5CCC5=O)cc4)c4ccccc43)[C@H]2C)cc1`: the composite z-score in [1] is -0.82; in [3] it was 0.0026; in assay [4], -0.0624; in assay [5], 0.415; in assay [6], 1.05; in assay [7], -0.31. Also, the composite z-score in assay [8] came to 1.31; in assay [9], 0.183; in [10], 1.08; in assay [11] it was 2.01; in assay [12], 1.13; in assay [13], 0.983. Moreover, the composite z-score in assay [14] was 0.406; in [15] it was 0.712; in [16] it was 0.589; in assay [18], 1.04; in [19], 0.0389. For the same molecule, the composite Z-score in assay [2] was 0.566 (inactive). For the same molecule, the z-score in [17] was 1.55; in assay [20] it was -1.45 (inactive).

Consider `COC(=O)c1c2oc(c1C(=O)OC)C(=O)N[C@@H](C(C)C)Cn1nncc1C1(CCCCC1)NC(=O)N[C@H](CO)CC2`, for which the composite z-score was 0.543 in assay [1]; -0.126 in assay [3]; -0.131 in assay [4]; 0.86 in assay [5]; 0.942 in assay [6]; -0.162 in [7]. Also, the composite z-score in assay [8] is -0.0929; in [9], -0.573; in assay [10] it was 0.77; in assay [11], -0.614; in [12] it was -0.622; in [13], 0.195. For the same molecule, the composite z-score in [14] was -1.26; in assay [15], -0.238; in assay [16], 0.0484; in assay [18], 0.0278; in [19], -0.719. In addition, the composite Z-score in assay [2] is 0.559 (inactive). Also, the z-score is 2.33 in assay [17] and -1.25 (inactive) in assay [20].

For `O=C(O)[C@H]1C[C@H]2C(=O)N[C@@H](Cc3ccccc3)C(=O)N2[C@H]1c1ccc(O)cc1`, the composite z-score in assay [1] was -0.728; in [3], -0.0918; in [4] it was -0.0415; in assay [5], 0.659; in assay [6], 1.88; in assay [7], 0.414. Moreover, the composite z-score in assay [8] is 1.08; in assay [9] it was -0.372; in assay [10], 0.956; in [11], 1.19; in assay [12], -0.514; in assay [13], 0.171. In addition, the composite z-score in assay [14] was -0.0232; in assay [15], 1.26; in assay [16], 0.677; in [18], 0.438; in [19] it was 0.302. The composite Z-score in [2] is 1.09 (inactive). In addition, the z-score in assay [17] is 1.2; in assay [20], -1.3 (inactive).

`COCCOC(=O)N1C(=O)[C@@]2(c3cc(C#CC4(O)CCCCCC4)ccc31)[C@H](c1ccccc1OCCO)N1[C@H](c3ccccc3)[C@H](c3ccccc3)OC(=O)[C@H]1[C@@H]2C(=O)Nc1nc2ccccc2s1`: the composite z-score was 0.655 in [1]; -0.0942 in [3]; -0.0843 in assay [4]; 0.53 in assay [5]; 1.16 in [6]; 0.417 in assay [7]. Moreover, the composite z-score amounted to 1.16 in assay [8]; 0.478 in [9]; 1.18 in assay [10]; 1.84 in assay [11]; 1.21 in assay [12]; 0.862 in [13]. Moreover, the composite z-score in [14] stood at 0.805; in assay [15] it was 1.39; in assay [16], 1.16; in assay [18], 1.5; in [19] it was 1.14. Moreover, the composite Z-score in assay [2] was -0.344 (inactive). Besides, the values for the z-score in [17] and in assay [20] were -1.56 and -2.53 (inactive), respectively.

With `Cc1ccc(S[C@]2(C(=O)NCCN3CCOCC3)CC(=O)N(Cc3cc(C(F)(F)F)cc(C(F)(F)F)c3)[C@@H]2c2ccc(CO)cc2)cc1`, the composite z-score in assay [1] was 0.0152; in [3], -0.304; in [4] it was -0.0846; in assay [5], 0.78; in assay [6], 0.244; in assay [7], 0.248. In addition, the composite z-score was -0.142 in assay [8]; -1.01 in assay [9]; -0.664 in [10]; -1.03 in assay [11]; 0.624 in assay [12]; 0.151 in [13]. For the same molecule, the composite z-score in [14] was -0.899; in [15], -1.09; in [16] it was -1.21; in assay [18], -1.1; in assay [19], -1.54. In assay [2], the composite Z-score was -0.654 (inactive). In addition, the z-score in assay [17] was 1.59; in [20], -0.682 (inactive).

As to `COC(=O)C(CC#Cc1ccc2c(c1)[C@]1(C(=O)N2)[C@H](C(N)=O)[C@H]2C(=O)O[C@H](c3ccccc3)[C@H](c3ccccc3)N2[C@@H]1c1ccc(O)cc1)C(=O)OC`, the composite z-score is 0.201 in assay [1]; 0.122 in [3]; 0.0286 in assay [4]; 0.803 in assay [5]; 1.15 in [6]; 0.478 in assay [7]. In addition, the composite z-score in assay [8] is -0.942; in assay [9] it was -1.33; in [10], -1.92; in assay [11], 0.62; in assay [12] it was -0.328; in assay [13] it was 0.418. Moreover, the composite z-score in [14] is -1.59; in assay [15] it was -0.919; in assay [16] it was -0.292; in assay [18], -0.861; in assay [19], -0.3. Moreover, in assay [2], the composite Z-score was 0.0742 (inactive). Further, the values for the z-score in assay [17] and in assay [20] were -1.07 and -1.43 (inactive), respectively.

The values are drawn from PubChem BioAssay.
